Results with a measured potency or affinity are listed apart.

This assay can be described thus: inhibitors of CD8+ T cell–vesicle binding, dose response, mouse 2C CD8+ T cells, flow cytometry (AID 485284).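 Further: drosophila derived vesicles carrying Ld MHC with QL9 peptide plus B7-1 and ICAM-1; vesicle binding seen as anti-B7-1 PE fluorescence on CD8 gated cells.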 The settings on record: 2C mouse CD8+ T cell-exosome binding; at 45 µM (top of the series). On the technique in general: In flow cytometry, cells or beads pass a laser one at a time.
For `Cc1c(C(=O)N(C)Cc2ccccc2)oc2ccc(S(=O)(=O)N3CCCC3)cc12`, the binding remaining, % of control was found to be 120%.
The result for `O=C(Nc1ncc([N+](=O)[O-])s1)c1cccs1` reads 56.8%; that for `CCOC(=O)c1c(N2C(=O)CC(Sc3ccccc3C(=O)O)C2=O)sc2c1CCCC2` (centres undefined), 41.4%; that for `Cc1cccc(C(=O)OCC(=O)NN2C(=O)NC3(CCC(C)CC3)C2=O)c1O` (centres undefined), 209%.
For the compound `CCC1(c2ccccc2)NC(=O)N(CC(=O)Nc2cc(Cl)ccc2N2CCN(C)CC2)C1=O` (centres undefined), the binding remaining, % of control amounted to 124%.
Take `O=C(NCCc1nc2ccc(Cl)cc2[nH]1)C1CCC(=O)N(Cc2cccc(F)c2)C1` (centres undefined): the binding remaining, % of control came to 110%.
The result for `C/C(=N\NC(=O)c1ccco1)c1cc2ccccc2o1` reads 160%.
The result for `NC(=O)NC(=O)COC(=O)CN1C(=O)C2CCCCC2C1=O` (centres undefined) reads 164%; that for `CC(C)(C)NC(=O)COc1ccc(CNCc2ccccn2)cc1`, 120%.
In the case of `O=C(Cc1ccc(S(=O)(=O)N2CCOCC2)s1)Nc1ccc(S(=O)(=O)N2CCCCC2)cc1` it was 72.7%; in that of `Cc1ccccc1C(=O)N1CCC(C(=O)Nc2ccc(C)c(S(=O)(=O)N3CCCCC3)c2)CC1`, 134%; in that of `CCOC(=O)N1CCC(=NNc2ncc(C(F)(F)F)cc2Cl)CC1`, 24.2%.
For `CN1CCN(C(=O)c2cc3ccccc3cc2O)CC1`, the binding remaining, % of control was determined as 178%.
`CC(=O)Nc1ccc(S(=O)(=O)NC2CCSc3ccccc32)cc1` (centres undefined): the binding remaining, % of control was found to be 273%.
In the case of `Cc1cccc(N(C(=O)c2snc(C(N)=O)c2N)C(C(=O)NCC2CCCO2)c2ccc(N(C)C)cc2)c1C` (centres undefined) it was 22.8%.
In the case of `CCCCCCCCn1c2c(c(=N)c3c1CCC3)CCCC2` it was 36.6%; in that of `COc1ccc(NC(=O)CN2CCN(S(=O)(=O)c3ccc(Cl)cc3)CC2)cc1`, 79.2%.
Turning to `CCSc1nnc(NC(=O)c2ccc(F)c(S(=O)(=O)N3CCOCC3)c2)s1`, the binding remaining, % of control was 127%.
For `CCc1noc(C)c1C(=O)OC(C)C(=O)Nc1ccc2c(c1)OCO2` (centres undefined), the binding remaining, % of control came out at 171%.
`O=C(Cc1cccs1)Nc1cc(S(=O)(=O)N2CCCCC2)ccc1Cl`: the binding remaining, % of control turned out to be 121%.
In the case of `CCOC(=O)N1CCN(C(=O)c2ccc(CS(=O)Cc3ccc(C)cc3)o2)CC1` (centres undefined) it was 44.7%; in that of `CCOC(=O)c1cc2occc2n1CC(=O)NC1CCC(C)CC1` (centres undefined), 77%.
In the case of `O=C(Cc1c(Cl)cccc1Cl)Nc1cccc(S(=O)(=O)N2CCOCC2)c1` it was 112%.
In the case of `Cc1cccc(OCC(=O)Nc2ccccc2C(=O)N2CCOCC2)c1` it was 161%.
With `Cc1ccc(C)c(-n2c3nc(=O)[nH]c(=O)c-3cc3cc([N+](=O)[O-])ccc32)c1`, the binding remaining, % of control was 133%.
As for `Cn1c(CNC(=O)CNC(=O)c2ccc(F)cc2)cc(=O)n(C)c1=O`, the binding remaining, % of control was determined as 99.6%.
In the case of `Cc1cc(=O)oc2c3c(cc(OCC(=O)NCc4ccncc4)c12)OC(C)(C)CC3` it was 119%.
In the case of `Cc1ccc(C(C)n2cc(C(=O)NCCN3CCN(C)CC3)nn2)cc1` (centres undefined) it was 144%; in that of `COc1ccc(NC(=O)Cc2ccc(C)c(C)c2)cc1S(=O)(=O)N1CCCCC1`, 32.4%; in that of `CCCCN(C(=O)CCCc1nc2ccccc2s1)c1c(N)n(CC(C)C)c(=O)[nH]c1=O`, 187%.
Regarding `COc1ccc(/C=C2\SC(N3CCc4ccccc4C3)=NC2=O)cc1OC`, the binding remaining, % of control turned out to be 18.6%.
The result for `CC(Sc1nc2ccccc2[nH]1)C(=O)NC1CCCCC1C` (centres undefined) reads 87.9%; that for `COc1cccc(NC(=O)Nc2ccc3nc(C)c(C)nc3c2)c1`, 129%; that for `CCOC(=O)C1(CC2CCCCO2)CCN(S(=O)(=O)c2ccc(C)s2)CC1` (centres undefined), 105%.

The values above are taken from PubChem BioAssay AID485284 (NMMLSC, 2010).
